Data published in the supplement of paper PMC12645437, “Orthogonal IMiD-Degron Pairs Induce Selective Protein Degradation in Cells” (ACS Chemical Biology, 2025).
In all, about 8,300 sequences were measured (“log2 fold change of degron read counts, EGFP-low vs EGFP+ sorted cells (limma voom), compound-induced degradation”: median about -1.1, highest 2% from about 3.2 on). Many of the other results were omitted from the sample, so the highest values are more common in it than they were.

B1: 46F_47W_49D_50I_52G_53A_54L_55F_67L_, Q9UKT9 (peptide)
chain: FWCDICGALFTQKGNLLRHIKL
B2: 46F_47N_49P_50I_52G_53A_54G_55F_67L_, Q9UKT9 (peptide)
chain: FNCPICGAGFTQKGNLLRHIKL
B3: 46L_47V_49E_50I_52G_53F_54F_55C_67L_, Q9UKT9 (peptide)
chain: LVCEICGFFCTQKGNLLRHIKL
B4: 46F_47I_49P_50I_52G_53A_54C_55F_67L_, Q9UKT9 (peptide)
chain: FICPICGACFTQKGNLLRHIKL
B5: 46F_47C_49P_50I_52G_53A_54C_55F_67L_, Q9UKT9 (peptide)
chain: FCCPICGACFTQKGNLLRHIKL
B6: 46F_47V_49P_50I_52G_53A_54C_55F_67L_, Q9UKT9 (peptide)
chain: FVCPICGACFTQKGNLLRHIKL
B7: 46F_47W_49P_50I_52G_53A_54C_55F_67L_, Q9UKT9 (peptide)
chain: FWCPICGACFTQKGNLLRHIKL
B8: 46F_47D_49P_50I_52G_53A_54C_55F_67L_, Q9UKT9 (peptide)
chain: FDCPICGACFTQKGNLLRHIKL
B9: 46F_47Y_49P_50I_52G_53A_54C_55F_67L_, Q9UKT9 (peptide)
chain: FYCPICGACFTQKGNLLRHIKL
B10: 46F_47A_49P_50I_52G_53A_54C_55F_67L_, Q9UKT9 (peptide)
chain: FACPICGACFTQKGNLLRHIKL
B11: 46F_47S_49P_50I_52G_53A_54C_55F_67L_, Q9UKT9 (peptide)
chain: FSCPICGACFTQKGNLLRHIKL
B12: 46F_47N_49P_50I_52G_53A_54C_55F_67L_, Q9UKT9 (peptide)
chain: FNCPICGACFTQKGNLLRHIKL
B13: 46F_47Q_49P_50I_52G_53A_54C_55F_67L_, Q9UKT9 (peptide)
chain: FQCPICGACFTQKGNLLRHIKL
B14: 46F_47M_49P_50I_52G_53A_54C_55F_67L_, Q9UKT9 (peptide)
chain: FMCPICGACFTQKGNLLRHIKL
B15: 46F_47L_49P_50I_52G_53A_54C_55F_67L_, Q9UKT9 (peptide)
chain: FLCPICGACFTQKGNLLRHIKL

Target: T1, CRBN, Q96SW2
T1 chain: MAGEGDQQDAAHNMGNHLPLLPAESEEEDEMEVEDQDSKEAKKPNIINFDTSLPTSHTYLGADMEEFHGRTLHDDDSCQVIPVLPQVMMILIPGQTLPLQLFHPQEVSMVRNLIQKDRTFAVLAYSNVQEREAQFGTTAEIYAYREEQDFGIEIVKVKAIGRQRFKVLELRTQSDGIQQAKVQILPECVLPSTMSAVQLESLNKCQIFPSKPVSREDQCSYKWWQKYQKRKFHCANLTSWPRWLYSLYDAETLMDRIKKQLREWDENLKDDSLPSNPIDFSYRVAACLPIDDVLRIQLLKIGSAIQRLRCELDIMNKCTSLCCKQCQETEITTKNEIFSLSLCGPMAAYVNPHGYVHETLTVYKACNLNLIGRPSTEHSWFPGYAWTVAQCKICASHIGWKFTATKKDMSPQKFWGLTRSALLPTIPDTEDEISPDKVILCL
Experiment: log2 fold change of degron read counts, EGFP-low vs EGFP+ sorted cells (limma voom), compound-induced degradation; higher = more compound-induced degradation of the degron-EGFP fusion; degrons are variants of IKZF1/3 zinc finger 2; compound dose not given here
Settings: Jurkat, 18 h
Method: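 Pooled library of 8380 IKZF3 ZF2 degron mutants (positions 146-167 varied within the IKZF3 130-189 degron; only the varied core is printed, flanks not printed) fused to EGFP with IRES-mCherry, lentivirally expressed in Jurkat cells. mCherry+ cells were treated with one IMiD compound for 18 h (dose not stated) and FACS-sorted into EGFP-low and EGFP+ populations. Degron sequences were counted by NGS, and log2FC (EGFP-low vs EGFP+) was estimated by limma voom over 3 biological replicates.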

[1] = compound: compound 19 (5-tert-butyl-thalidomide)
[2] = compound: compound 22 (5-morpholino-thalidomide)
[3] = compound: compound 33 (diphenyl IMiD analogue)
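Note: pooled lentiviral library of zinc finger degron-EGFP fusions in mCherry-positive Jurkat cells, FACS-sorted after compound exposure, with degron abundance counted by next-generation sequencing.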

Sequence | log2 fold change of degron read counts [1] | log2 fold change of degron read counts [2] | log2 fold change of degron read counts [3] | log2 fold change of degron read counts (compound: thalidomide)
B1 | 2.43 | 2.23 | 0.921 | -1.11
B2 | 2.9 | 0.718 | 0.577 | 0.35
B3 | 0.178 | 0.388 | 0.876 | 1.42
B4 | -0.628 | 2.02 | 1.94 | 2.17
B5 | 2.52 | 2.23 | 2.82 | 2.11
B6 | 0.0061 | 2.13 | 2.08 | 2.38
B7 | 3.58 | 3.31 | 2.4 | 1.46
B8 | 1.96 | 0.401 | 2.22 | 2.13
B9 | 3.5 | 3.63 | 2.59 | 1.59
B10 | 3.48 | 2.09 | 1.78 | 1.06
B11 | 2.84 | 2.22 | 2.64 | 1.47
B12 | 2.34 | 1.06 | 1.37 | 0.843
B13 | 0.828 | 3.06 | 2.53 | 3.77
B14 | -0.174 | 0.429 | 2.49 | 1.41
B15 | 0.664 | -0.175 | 1.79 | 1.62
